# Pin1 inhibitor – human Pin1 inhibition. Q13526. Pin1 FP peptide displacement, HiFluor488, 10 min. Potency, µM (series often up to 115 µM), for the others: top-dose activity, negative = inhibition, usual class: inhibitors. 390,000 compounds, 0.009% hits. AID 504891; active = well fitted inhibition curve with a large enough effect in the polarisation, with a control signal flat, not every such curve was filed as active; inconclusive = small, poorly fitted or top-dose-only effect, or effect the other way, or a change in a side signal; inactive = no such curve, though single readings can be large or run the other way; the % refers to the polarisation; note: potency is the fitted concentration of half-maximal effect
# Target sequence (Q13526 whole entry, looked up): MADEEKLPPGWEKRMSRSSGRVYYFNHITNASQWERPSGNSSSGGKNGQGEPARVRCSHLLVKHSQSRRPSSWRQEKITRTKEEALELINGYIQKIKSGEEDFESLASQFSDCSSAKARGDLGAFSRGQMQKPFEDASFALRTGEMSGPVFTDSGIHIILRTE
# GALK inh – inhibitors of human galactokinase | AID 1868 | Purified GALK, Kinase-Glo residual ATP luminescence | Potency, µM (doses to about 57.5 µM), for the others: top-dose activity change, negative = inhibition, hits mostly inhibitors | 270,000 compounds, 0.007% hits; note: potency is the fitted concentration of half-maximal effect
# Target sequence (P51570 whole entry, looked up): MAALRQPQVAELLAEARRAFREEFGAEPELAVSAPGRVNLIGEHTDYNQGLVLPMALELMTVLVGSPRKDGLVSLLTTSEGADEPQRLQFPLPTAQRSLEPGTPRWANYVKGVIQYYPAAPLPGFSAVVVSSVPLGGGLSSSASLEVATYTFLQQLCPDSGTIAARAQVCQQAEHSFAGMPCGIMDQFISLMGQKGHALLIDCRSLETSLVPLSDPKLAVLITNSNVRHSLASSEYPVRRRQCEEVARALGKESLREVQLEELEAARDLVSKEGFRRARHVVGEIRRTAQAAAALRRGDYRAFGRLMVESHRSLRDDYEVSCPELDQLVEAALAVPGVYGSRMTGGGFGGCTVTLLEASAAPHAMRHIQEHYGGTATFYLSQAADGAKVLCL
#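 Human GALK (5 nM) with 35 uM ATP and 100 uM galactose in 20 mM HEPES pH 8.0, 5 mM MgCl2, 60 mM NaCl, 1 mM DTT, 0.01% BSA. After 1 h at room temperature, leftover ATP was read by Kinase-Glo Plus luminescence.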
# TrxR1 substrate – is turned over as a substrate by rat TrxR1; O89049; purified TrxR1 substrate turnover, NADPH consumption readout; Potency, µM (highest dose often 114 µM), without a hit: at the top dose activity change, negative = substrate turnover; 390,000 compounds, 0.01% hits; AID 588456; note: potency is the fitted concentration of half-maximal effect; nearly all actives have a fitted effect of over 50% in size
#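 Rat TrxR1, dispensed at 90 nM, was prereduced with 400 uM NADPH (final) for 5 min at ~22 deg C, then incubated with compound 15 min before 400 uM selenite. A first-read NADPH fluorescence drop versus no-compound background flagged substrates.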
# TrxR1 inh – blocks rat thioredoxin reductase 1 | O89049 | recombinant rTrxR1, NADPH fluorescence consumption, selenite substrate | Potency, µM (doses to about 114 µM), for inactives: at the top dose activity change, negative = inhibition, actives largely listed as inhibitors | 390,000 compounds, 1% hits | AID 588453; note: potency is the fitted concentration of half-maximal effect; nearly all actives have a fitted effect of over 65% in size
#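 Rat TrxR1 (90 nM in the dispensed reagent) was pre-reduced with 400 uM NADPH for 5 min at room temperature, then incubated with compound for 15 min. After 400 uM selenite was added, NADPH fluorescence (Ex 340/Em 450 nm) was followed for 8 min.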
# KAT2A inh – GCN5L2 (KAT2A) acetyltransferase inhibition; GCN5L2 HAT assay, ThioGlo1 CoA-SH fluorescence; Q92830; 390,000 compounds, 0.21% hits; Potency, µM (series often up to 58.9 µM), for the others: at the highest dose activity change, negative = inhibition, hits mostly inhibitors; AID 504327; note: potency is the fitted concentration of half-maximal effect
#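 qHTS, 1536-well. 20nM enzyme, pH 7.5 HEPES/EDTA/Tween-20 buffer; 15 min compound preinc., RT. Start: 75uM H3(1-25), 70uM AcCoA, 50uM ThioGlo1. Read Ex340/Em540 at t=0 (autofluorescence flag) and t=20 min.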
# Giardia killer – Giardia lamblia killing | Giardia lamblia trophozoite viability | activity change, % at 7.66 µM, hits read low | 340,000 compounds, 0.15% hits; in the data active = activity change below about -80%; inconclusive = between about -30% and that limit;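 note: parasites exposed to compound for two days anaerobically before the ATP read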
#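 Viability, read as ATP luminescence: trophozoites at 100 cells/well, compound added, 48 hrs anaerobic at 37 deg C, then 15-30 min room-temperature development before reading.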
# * hit, by the source's call; ? = inconclusive; nt = no result given; [ ] = dose if it differs, or a comment. An excerpt weighted towards active compounds, which were near 1.3% of everything screened. Unless noted, calls come from the whole dose curve; as a rule, active = well fitted curve in the direction sought with a large enough effect; inconclusive = small, poorly fitted or top-dose-only effect, or another doubt; inactive = no such curve, though single readings can be large; an effect the other way counts as inactive or inconclusive. % is set by controls: 0 for no effect and ±100 for the full control effect.
SMILES,Pin1 inhibitor,GALK inh,TrxR1 substrate,TrxR1 inh,KAT2A inh,Giardia killer
CCc1ccccc1N1CC(c2nc3ccccc3n2CC(C)C)CC1=O (stereo not given),-0.7%,nt,-3.2%,-10.5%,-6.9%,nt
Cc1ccc2c(c1)N(CC(=O)NC1CCC(C)CC1)C(=O)c1cccnc1O2 (stereo not given),3.1%,nt,9.8%[57.1 µM],9.8%[57.1 µM],-7.1%,2.7
O=[N+]([O-])/C(Cl)=C(/NCCO)C(Cl)=C(Cl)Cl,26.0%,nt,10.4%[57.1 µM],?,nt,-100.1*
COc1cc(OC)cc(C(=O)Nc2cc3c(cc2N2CCOCC2)n(C)c(=O)n3C)c1,-11.6%,nt,0.8%,11.2%,0.0%,nt
c1nc(NCCc2cnc[nH]2)c2ccc(-c3ccc4c(c3)OCO4)cc2n1,6.3%,nt,nt,nt,nt,nt
Oc1c(C(c2ccc(Cl)cc2)N2CCCC2)cc(Cl)c2cccnc12 (stereo not given),24.7%,8.3%,1.2%[57.1 µM],50.1µM*,-15.4%,6.5
O=C1CCC(C(=O)N2CCSCC2)CN1Cc1ccc(Cl)cc1 (stereo not given),3.7%,7.1%,-7.6%,44.7µM*,-1.8%,20.2
O=C(O)Cc1ccc(O)c(O)c1,-11.1%,0.4%,8.8%[57.1 µM],7.52µM*,-11.7%,10.5
COc1ccc(-n2nc([N+](=O)[O-])c(=NCc3cccnc3)n2O)cc1,4.6%,-0.1%,-6.2%,-3.0%,1.1%,-96.6*
O=C1CS(=O)(=O)N(Cc2ccc(F)cc2)c2ccccc21,4.0%,nt,-5.8%,44.7µM*,-5.6%,?
Cn1nnnc1Sc1ncnc2scc(-c3cccs3)c12,1.5%,nt,0.1%,44.7µM*,?,-13.6
O=C1CCCN1CCCNC(=S)Nc1ccc(Br)cc1Cl,0.6%,-0.5%,10.3%[0.0914 µM],39.8µM*,2.6%,-4.8
CC(C)Oc1ccc(C(=O)CCN2CCCCC2)cc1,3.1%,-1.7%,3.9%,?,-3.1%,-4.9
CN(C(=O)COC(=O)c1ccc(C(C)(C)C)cc1)C1CCS(=O)(=O)C1 (stereo not given),-5.6%,nt,-2.3%,-4.8%,0.1%,-12.8
O=C(Nc1cccc(-c2ccccc2)c1)N1CCN(C(=O)Nc2cccc(-c3ccccc3)c2)CC1,8.1%,0.5%,0.4%,12.9%,35.5µM*,-2.8
CCc1ccc(-c2nc3c(=O)n(C)c(=O)nc-3n(CC)n2)cc1,nt,nt,35.5µM*,-16.3%,nt,-90.7*
COc1ccc(NC(=O)/C(Cl)=C(/Cl)S(=O)(=O)Cc2ccccc2)cn1,6.5%,-3.0%,11.2%[57.1 µM],7.08µM*,-1.3%,2.0
O=C(/C=C/c1ccc(OCCCF)cc1)NCc1ccc(Cl)cc1,-0.2%,-2.7%,-4.7%,-6.8%,3.55µM*,-12.2
Cc1ccc(SCC(Cc2ccccc2)N2CCN(C)CCC2=O)cc1 (stereo not given),-10.4%,nt,-1.1%,?,nt,-28.1
Cc1cc(S(=O)(=O)NCC(c2ccco2)S(=O)(=O)c2cccs2)ccc1F (stereo not given),-5.7%,nt,-1.6%[57.1 µM],0.355µM*,-3.8%,nt
N#CC1=C(N)C2=CCCC[C@H]2[C@H](c2ccccc2)C1(C#N)C#N,?,-1.3%,-1.3%,?,-3.9%,-6.2
COc1ccc(N2CSC3=C(C#N)C(c4cc(OC)ccc4OC)CC(=O)N3C2)c(OC)c1 (stereo not given),50.6%,1.1%,0.2%[57.1 µM],14.1µM*,?,7.2
Cc1ccc(-n2nc3ccc(NC(=O)c4ccco4)cc3n2)cc1,89.4%,-0.5%,17.0%,-11.1%,-11.7%,6.1
O=[N+]([O-])c1ccc(O)c(-c2ccnc3cc(-c4ccccc4)nn23)c1,7.9%,nt,-8.0%,1.5%,-0.2%,nt
COc1cc(C2Nc3cccc4cccc(c34)N2)cc(OC)c1O,?,-2.5%,10.6%,15.8µM*,-12.0%,-2.8
CCC(=O)NC(c1ccccc1OC)c1ccc2cccnc2c1O (stereo not given),?,-0.3%,9.5%,25.8%,-2.1%,7.5
CN1C(=O)Cc2cc([S+](=O)([O-])N3CCN([S+](=O)([O-])c4c(F)cccc4F)CC3)ccc21,-0.9%,nt,nt,nt,nt,nt
Cc1ccccc1S(=O)(=O)Cc1ccc(C(=O)NC2CCCCCC2)o1,-7.5%,2.7%,-3.7%,6.6%,-6.3%,2.8

# Screening results (PubChem BioAssay)
